This is a sample that favours compounds with a hit; in the whole collection about 11% have one here.
Pf growth 48h: inhibits P. falciparum growth in the first generation, 48 h | actives 5.9% (n = 310,000) | Potency, µM (titrated, usually from 28.7 µM), without a hit: at the highest dose activity change, negative = inhibition, hits mostly inhibitors | P. falciparum luciferase growth in erythrocytes, 48 h | AID 504832
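Read-out is firefly luciferase luminescence from an integrated reporter in P. falciparum, so falling signal marks reduced parasite growth. Infected erythrocytes were at 2% hematocrit and 0.1% parasitemia (final) in Albumax-supplemented RPMI 1640.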
HCV inh: blocks hepatitis C virus | Huh7.5.1 HCVcc-Cre infection, luciferase reporter, 44 h | actives 3.4% (n = 340,000) | Potency, µM (series often up to 41.8 µM), for inactives: at the top dose activity change, negative = inhibition, hits mostly inhibitors
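Seed cells (1,000/well) for 4 h; treat with compound and infect with HCVcc-Cre, moi about 0.5. Incubate 44 h, then detect luciferase activity.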
Pf growth 96h: P. falciparum growth inhibition at 96 hour, primary screen for plastid delayed-death inhibitors; P. falciparum luciferase reporter growth, 96 h; Potency, µM (highest dose often 28.7 µM), without a hit: top-dose activity change, negative = inhibition, actives largely listed as inhibitors; actives 6.9% (n = 320,000); AID 504834
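Infected RBCs, 2% Hct / 0.05% parasitemia final; luciferase-reporter P. falciparum; cpd 96 h, 37 C, 5% CO2; luciferase detection reagent; luminescence.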
AmpC inh detg: AmpC beta-lactamase inhibition with detergent present | AmpC hydrolysis of nitrocefin, absorbance 480 nm, 0.01% Triton | Potency, µM (highest dose often 114 µM), without a hit: top-dose activity change, negative = inhibition, hits mostly inhibitors | P00811 | AID 485294 | actives 0.041% (n = 370,000);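 note: 0% = no-compound wells and -100% = no-enzyme wells; nearly all actives have a fitted effect of over 25% in size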
Target sequence (P00811 whole entry, looked up): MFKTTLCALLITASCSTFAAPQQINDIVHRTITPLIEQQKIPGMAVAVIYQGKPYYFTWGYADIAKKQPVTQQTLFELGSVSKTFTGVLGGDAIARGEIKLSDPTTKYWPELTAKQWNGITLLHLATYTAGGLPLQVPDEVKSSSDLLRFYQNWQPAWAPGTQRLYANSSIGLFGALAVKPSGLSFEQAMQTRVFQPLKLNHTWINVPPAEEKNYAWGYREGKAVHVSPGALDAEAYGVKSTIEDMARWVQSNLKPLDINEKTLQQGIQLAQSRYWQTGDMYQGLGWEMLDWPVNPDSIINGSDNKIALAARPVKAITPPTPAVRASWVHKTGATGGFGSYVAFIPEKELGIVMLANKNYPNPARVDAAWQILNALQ
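AmpC (5.3 nM in the dispensed reagent) in 20 mM phosphate pH 7.0 with 0.01% (detergent screen) or 0.0001% Triton X-100 was preincubated with compounds for 15 min at room temperature. Nitrocefin was then added from an 800 uM solution, and hydrolysis was followed at 480 nm.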
AmpC no deterg: blocks E. coli AmpC beta-lactamase in detergent-free assay; P00811; AmpC nitrocefin hydrolysis, absorbance 480 nm, 0.0001% Triton; Potency, µM (highest dose often 57.1 µM), for inactives: at the top dose activity change, negative = inhibition, actives largely listed as inhibitors; actives 0.52% (n = 330,000); AID 485341;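 note: plate controls were no compound for no effect and no enzyme for full effect; nearly all actives have a fitted effect of over 20% in size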
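20 mM phosphate pH 7.0 + 0.01% (detergent screen) or 0.0001% Triton X-100; 5.3 nM AmpC reagent; cpd preinc 15 min RT; nitrocefin (800 uM stock) to start; A480 q20 s × 4 min; Activity was normalised to no-enzyme and no-compound control wells.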
AMA1 RON2 block: disrupts binding of P. falciparum AMA1 to RON2; AID 720542; AlphaScreen AMA1-biotinylated RON2 peptide binding; Potency, µM (titrated, usually from 58.2 µM), for the others: at the top dose activity change, negative = inhibition, actives largely listed as inhibitors; actives 0.2% (n = 360,000);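 note: 0% = vehicle wells and -100% = peptide control; nearly all actives have a fitted effect of over 45% in size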
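AMA1 (3D7) with his tag at 25 nM final met compounds first, then biotinylated RON2 peptide at 25 nM; detection used donor plus acceptor beads, 10 µg/mL apiece, read by AlphaScreen after 30 min at room temperature.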
* = called active by the depositor; ? = inconclusive; / = no result given; [ ] = remark or other dose. Calls come from the whole dose curve; as a rule, active = well fitted curve in the direction sought with a large enough effect; inconclusive = small, poorly fitted or top-dose-only effect, or another doubt; inactive = no such curve, though single readings can be large; an effect the other way counts as inactive or inconclusive. Unless noted, % is set by controls: 0 for no effect and ±100 for the full control effect; potency is the fitted concentration of half-maximal effect.

SMILES	Pf growth 48h	HCV inh	Pf growth 96h	AmpC inh detg	AmpC no deterg	AMA1 RON2 block
CCN(C(=O)c1cc(S(=O)(=O)N2CCCC2)cn1C)c1ccc(OC)cc1	/	/	/	23.6%	/	/
COc1ccc2c(c1)cc1c(=O)n(CC(=O)NCCCc3ccccc3)nc(C)n12	/	/	/	-5.0%	/	/
Cc1ccc(S(=O)(=O)c2c(Nc3ccccc3)sc(C(=O)c3ccc4c(c3)OCO4)c2N)cc1	/	/	/	29.4%	/	/
O=[N+]([O-])c1cccc(OCC(O)CN2CCN(S(=O)(=O)c3cc(Cl)ccc3Cl)CC2)c1 (configuration not stated)	?	-29.0%	10.4µM*	-12.2%	37.3%	-20.3%
COc1ccc(NCC(O)Cn2c(C)c(C)c3ccccc32)cc1 (configuration not stated)	?	?	7.38µM*	-2.2%	-5.3%	?
O=C1CC(N2CCN(c3ccc(F)cc3)CC2)C(=O)N1Cc1cccs1 (configuration not stated)	?	-4.2%	/	-1.1%	69.7%	-4.9%
COc1ccc(Cn2ccnc2SCC(=O)NCc2ccccc2)cc1	/	/	/	-7.7%	/	/
Cc1c(C(=O)N2CCCCC2)c(S(=O)(=O)NCc2ccccc2Cl)c(C)n1C	-10.7%	4.3%	13.1µM*	-2.6%	29.4%	3.8%
COc1ccc(-c2csc(NC(C)=O)n2)cc1OC	28.9%	?	/	?	-9.5%	5.8%
C/C(=N\Nc1nc2ccccc2[nH]1)c1ccc(N2CCOCC2)cc1	4.15µM*	?	1.65µM*	?	-31.7%[11.4 µM]	?
COc1cccc(-c2nn(-c3ccc(C)cc3)cc2C(=O)N(C)CC(=O)Nc2cccc(F)c2)c1	5.22µM*	?	14.7µM*	7.9%	-9.0%	-8.6%
CCOC(=O)C1CCN(C(=O)c2ccc3c(c2)NC(=O)/C(=C\c2ccc(C)cc2)S3)CC1	?	?	?	-1.0%	-5.0%	71.9%
O=C(NCc1ccccc1)/C(=C/c1ccc(OC(F)F)cc1)c1ccccc1	15.6%	22.4µM*	?	-6.2%	-21.2%	29.8%
Cn1cnnc1Sc1cc(N2CCN(S(=O)(=O)c3ccc(Cl)c(Cl)c3)CC2)ccc1[N+](=O)[O-]	11.7µM*	?	-2.0%	2.9%	45.9%	-0.4%
COc1cccc(C(=O)NCCCNC(=O)c2ccccn2)c1	9.1%	15.4%	4.65µM*	-13.8%	-5.5%	88.9%
CN(C)c1cc2c(c(N(C)C)c1)C(=O)c1ccccc1C2=O	?	?	4.15µM*	0.2%	24.3%	17.8µM*
CCN1/C(=C2\C(=O)N(C)C(=S)N2C)C=Cc2cc(OC)ccc21	14.7µM*	8.7%	0.0%	-10.8%	3.2%	-1.2%
CC(C)NC(=O)c1ccc(CN2CCC(Cc3ccccc3)CC2)cc1	?	?	?	?	-20.4%	-11.0%
COc1ccc(O)c(CN2CCC(n3nccc3NC(=O)CCOc3ccccc3)CC2)c1	13.1µM*	2.7%	?	1.8%	-10.7%	1.0%
COc1cc(C2c3c(oc4ccc(F)cc4c3=O)C(=O)N2Cc2ccc3c(c2)OCO3)ccc1O (configuration not stated)	/	/	/	9.4%	/	/
CCNC(=O)N1CCC(n2nccc2NC(=O)CCCc2ccccc2)CC1	1.5%	/	13.1µM*	-2.5%	2.3%	3.4%
COC(=O)C1=C(C(=O)OC)[C@@H]2N(Cc3ccccc3)c3ccccc3[C@@]23C[C@@H](C(=O)OC)N(C(=O)CC(C)C)C3=N1	4.15µM*	?	4.65µM*	-2.3%	61.3%	-19.7%
CCCC(=O)Nc1nnc(SCc2cc(=O)c3ccc(C)cc3[nH]2)s1	/	/	/	-0.2%	/	/
CCCOc1cccc(-c2cc(C(=O)NN)c3ccccc3n2)c1	?	13.6%	?	-13.2%	10µM*	44.1%
CCC(C(=O)NC1CCCC1)N(C(=O)Cn1nnc(-c2cccs2)n1)c1cnc2ccccc2c1 (configuration not stated)	11.7µM*	8.8%	-2.0%	-2.0%	-17.4%	21.5%
SMILES	Pf growth 48h	HCV inh	Pf growth 96h	AmpC inh detg	AmpC no deterg	AMA1 RON2 block
CC1(C)OC(=O)N(c2ccccc2)C12C=Cc1c(ccc3ccccc13)O2 (configuration not stated)	13.1µM*	-29.2%	136.4%	0.3%	-19.4%	-3.2%
CCc1ccccc1N(CC(=O)N1CCCC1)S(C)(=O)=O	-1.9%	16.6%	10.4µM*	8.0%	-1.5%	-1.6%
Cc1onc(-c2ccccc2)c1C(=O)OCc1nnc(-c2ccc([N+](=O)[O-])cc2)o1	-7.3%	-30.9%	-8.9%	4.6%	-13.7%	-7.5%[11.6 µM]
COc1ccccc1OCCOCCOc1ccc(C)cc1[N+](=O)[O-]	-6.7%	-20.7%	?	-6.6%	26.2%	0.6%
COc1ccc(/C=C/C(=O)NC2CCCCCC2)cc1S(=O)(=O)N1CCOCC1	?	-17.6%	9.28µM*	-10.3%	115.4%	-3.1%
NNc1nc2sc3c(c2c(=O)n1Cc1ccccc1)CCC3	4.4%	?	14.6%	3.7%	-53.9%	47.8%
CC(=O)c1cccc(N(C(=O)c2ccccn2)C(C(=O)NC2CCCCC2)c2cccs2)c1 (configuration not stated)	2.62µM*	13.2%	1.65µM*	-0.6%	?	2.9%
Cc1[nH]c2ccc(Br)cc2c(=S)c1C/C=C/Cl	?	-14.3%	8.28µM*	1.7%	-50.1%	45.7%
O=S(=O)(c1ccccc1)N1CCC(O)(CSc2ccc(Cl)cc2)CC1	7.4%	3.55µM*	-2.0%	-13.5%	-1.8%	5.3%
COc1ccc(-n2nc(C(=O)NCC(=O)Nc3ccccn3)c3ccccc3c2=O)cc1	30.6%	?	34.3%	-0.2%	-18.6%	-6.0%
COc1ccccc1CCc1nnc(CCC(=O)NCC(C)Oc2cccnc2)o1 (configuration not stated)	20.7%	13.2%	16.5µM*	2.5%	8.5%	-4.1%
CCc1ccc(CN(Cc2ccco2)C(=O)COc2ccccc2Cl)cc1	/	/	/	-3.3%	/	/
CCOC(=O)C1=C(C)N=C2SCCC(=O)N2C1c1cccs1 (configuration not stated)	6.7%	15.2%	-6.5%	?	-1.6%	8.4%
CN1CC(C(=O)c2ccc(Cl)cc2)C(c2ccc(N(C)C)cc2)C1 (configuration not stated)	?	-13.3%	?	6.8%	54.0%	?
COC(=O)c1sccc1NC(=O)c1cccc(F)c1	/	-28.3%	/	/	/	14.8%
O=C(c1ccc(-c2cc3ccccc3oc2=O)cc1)N1CCN(c2ccc(Cl)cc2[N+](=O)[O-])CC1	?	10µM*	?	-4.2%	-12.2%	-17.2%
